Results taken from the supplement of paper PMC8728848.
About 410 targets per protein were measured; listed, in parts, are those with the strongest signals and a random draw of the rest.

Columns and labels:
Experiment in all cases: glycan array binding signal (z-score within array); higher = stronger binding
Conditions in all cases: glycan notation: IUPAC condensed, linker removed
[1] = target: Fuc(a1-2)Gal(b1-3)GlcNAc
Summary of the method: (§1)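 The binding signal is a Z-score computed within each array. Data were drawn from 3228 arrays in the Consortium for Functional Glycomics database, restricted to those with a known protein sequence. Scores were averaged over arrays of the same protein sequence at different concentrations or buffers, and over linkers, and negative values can be taken as non-binding.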

[2] = target: Fuc(a1-2)Gal(b1-3)GlcNAc(b1-2)Man(a1-3)[Fuc(a1-2)Gal(b1-3)GlcNAc(b1-2)Man(a1-6)]Man(b1-4)GlcNAc(b1-4)[Fuc(a1-6)]GlcNAc
Summary of the method: as §1

[3] = target: Fuc(a1-2)Gal(b1-4)GlcNAc(b1-2)[Fuc(a1-2)Gal(b1-4)GlcNAc(b1-4)]Man(a1-3)[Fuc(a1-2)Gal(b1-4)GlcNAc(b1-2)Man(a1-6)]Man(b1-4)GlcNAc(b1-4)GlcNAc
Summary of the method: as §1

[4] = target: Fuc(a1-2)Gal(b1-4)[Fuc(a1-3)]GlcNAc(b1-2)Man(a1-3)[Fuc(a1-2)Gal(b1-4)[Fuc(a1-3)]GlcNAc(b1-2)Man(a1-6)]Man(b1-4)GlcNAc(b1-4)GlcNAc
Summary of the method: as §1

[5] = target: Fuc(a1-2)Gal(b1-4)[Fuc(a1-3)]GlcNAc(b1-3)GalNAc
Summary of the method: as §1

[6] = target: Fuc(a1-2)Gal6S(b1-3)GlcNAc
Summary of the method: as §1

[7] = target: Fuc(a1-2)[Gal(a1-3)]Gal
Summary of the method: as §1

[8] = target: Fuc(a1-2)[GalNAc(a1-3)]Gal(b1-4)GlcNAc
Summary of the method: as §1

[9] = target: Fuc(a1-2)[GalNAc(a1-3)]Gal(b1-4)GlcNAc(b1-3)GalNAc
Summary of the method: as §1

[10] = target: Fuc(a1-2)[GalNAc(a1-3)]Gal(b1-4)[Fuc(a1-3)]GlcNAc(b1-3)GalNAc
Summary of the method: as §1

[11] = target: Gal(a1-3)Gal(b1-3)GlcNAc(b1-2)Man(a1-3)[Gal(a1-3)Gal(b1-3)GlcNAc(b1-2)Man(a1-6)]Man(b1-4)GlcNAc(b1-4)GlcNAc
Summary of the method: as §1

[12] = target: Gal(a1-3)Gal(b1-3)[Fuc(a1-4)]GlcNAc(b1-2)Man(a1-3)[Gal(a1-3)Gal(b1-3)[Fuc(a1-4)]GlcNAc(b1-2)Man(a1-6)]Man(b1-4)GlcNAc(b1-4)GlcNAc
Summary of the method: as §1

[13] = target: Gal(a1-4)Gal(b1-4)Glc
Summary of the method: as §1

[14] = target: Gal(a1-6)Glc
Summary of the method: as §1

[15] = target: Gal(b1-3)GlcNAc(a1-6)Gal(b1-4)GlcNAc
Summary of the method: as §1

[16] = target: Gal(b1-4)GlcNAc(b1-2)Man(a1-6)Man(b1-4)GlcNAc(b1-4)GlcNAc
Summary of the method: as §1

[17] = target: Gal(b1-4)GlcNAc(b1-2)[Gal(b1-4)GlcNAc(b1-4)]Man(a1-3)[GlcNAc(b1-4)][Gal(b1-4)GlcNAc(b1-2)[Gal(b1-4)GlcNAc(b1-6)]Man(a1-6)]Man(b1-4)GlcNAc(b1-4)GlcNAc
Summary of the method: as §1

[18] = target: Gal(b1-4)GlcNAc(b1-2)[Gal(b1-4)GlcNAc(b1-6)]Man(a1-6)[Gal(b1-4)GlcNAc(b1-2)Man(a1-3)]Man(b1-4)GlcNAc(b1-4)[Fuc(a1-6)]GlcNAc
Summary of the method: as §1

[19] = target: Gal3S(b1-3)GlcNAc
Summary of the method: as §1

[20] = target: GalNAc(b1-3)GalNAc
Summary of the method: as §1

[21] = target: GalNAc4S6S(b1-4)GlcNAc
Summary of the method: as §1

B1: ArathEULS3 (Arabidopsis thaliana), Q945P1 (protein)
chain: MEHHHQHHRHHQRDDGEDDRQSFGVPPPHVDAPPQPHGLYQSQPHFDPYAPTPQAPAPYRSETQFEPHAPPPYRSEPYFETPAPPPSFGHVSHVGHQSPNESYPPEHHRYGGYQQPSNSLLESHGDHSGVTHVAHHSSNQPQSSSGVYHKPDENRLPDNLAGLAGRATVKVYSKAEPNYNLTIRDGKVILAPADPSDEAQHWYKDEKYSTKVKDADGHPCFALVNKATGEAMKHSVGATHPVHLIRYVPDKLDESVLWTESKDFGDGYRTIRMVNNTRLNVDAYHGDSKSGGVRDGTTIVLWDWNKGDNQLWKIFPFILEQKLISEEDLNSAVDHHHHHH
[1]
  glycan array binding signal (z-score): -0.25
[2]
  glycan array binding signal (z-score): 0.265
[3]
  glycan array binding signal (z-score): 0.36
[4]
  glycan array binding signal (z-score): 1.64
[5]
  glycan array binding signal (z-score): 11.8
[6]
  glycan array binding signal (z-score): -0.322
[7]
  glycan array binding signal (z-score): -0.303
[8]
  glycan array binding signal (z-score): -0.305
[9]
  glycan array binding signal (z-score): -0.012
[10]
  glycan array binding signal (z-score): 7.35
[11]
  glycan array binding signal (z-score): 4.38
[12]
  glycan array binding signal (z-score): 0.898
[13]
  glycan array binding signal (z-score): -0.332
[14]
  glycan array binding signal (z-score): -0.342
[15]
  glycan array binding signal (z-score): -0.235
[16]
  glycan array binding signal (z-score): 2.12
[17]
  glycan array binding signal (z-score): 5.54
[18]
  glycan array binding signal (z-score): -0.026
[19]
  glycan array binding signal (z-score): -0.279
[20]
  glycan array binding signal (z-score): 0.511
[21]
  glycan array binding signal (z-score): -0.105
